Shn3 3UTR inh: reduction of Shn3 3'UTR firefly luciferase signal, primary screen, Schnurri-3 inhibitor project, cell-based, Clone20 osteoblasts, set 2; inhibition, % at 12.5 µM; Clone20 osteoblast Shn3 3'UTR firefly luciferase, 24 h; actives 0.52% (n = 360,000); AID 588674, 2011;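 active = mean inhibition of at least 75% with every replicate also reaching 75%; inconclusive = mean inhibition at least 75% but some replicate below; inactive = mean inhibition below 75%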;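 also: 0% = median of neutral control wells and 100% = pilot-screen positive control compound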
697 NFkB inh: inhibitors of PMA/ionomycin-induced NF-kB reporter, 697 cells, primary screen, B-cell NF-kB inhibitor project, cell-based, luminescence, uHTS; 697 B-cell NF-kB luciferase reporter, 16 h; inhibition, % at 4 µM; actives 0.33% (n = 330,000); AID 435022, 2010; in the data active = inhibition above about 35%
Jurkat NFkB inh: inhibitors of induced NF-kB luciferase reporter, primary screen, TCR NF-kB activation inhibitor project, cell-based, luminescence, uHTS; Jurkat, PMA/ionomycin-induced NF-kB luciferase reporter; AID 435003, 2010; actives 0.53% (n = 330,000); inhibition, % at 4 µM; in the data active = inhibition above about 50%
Beta apoptosis: inhibitors of cytokine-induced beta cell apoptosis, primary screen, luminescence; actives 0.8% (n = 300,000); INS-1E cytokine-induced death, ATP luminescence, 48 h; percent of positive-control rescue, neutral wells zero; protection from apoptosis, % (no concentration beside the values);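 active = Every replicate reaches about 75%, or at least half do and their mean reaches it too, limit read from the data; inconclusive = At least half of replicates reach the limit but their mean does not; inactive = Under half of replicates reach the limit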;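 also: 0% = cytokine-treated negative control wells and 100% = positive control rescue; higher means more ATP so stronger rescue from cytokine killing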
Calb FLC: C. albicans growth inhibition with fluconazole, primary screen, CaCi-2 strain, Alamar Blue fluorescence. C. albicans CaCi-2 (fluconazole-resistant clinical isolate) + fluconazole, 48 h. growth inhibition, % (test concentration not listed). actives 0.57% (n = 300,000). AID 1979, 2009;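 active = growth inhibition above about 58% in most replicates, limit read from the data, passing the limit was not always enough; inconclusive = exactly half the replicates above a set limit; inactive = most replicates below a set limit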;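 also: all wells also contain fluconazole at 8 µg/ml as a sub-toxic cotreatment; 0% = median of DMSO wells and 100% = median of geldanamycin control wells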
Active calls of the source: *; ? = inconclusive; · = no result shown; ! = not active in a repeat. In the library only some 2% were active in any assay of this set; here they are far more common.

SMILES	Shn3 3UTR inh	697 NFkB inh	Jurkat NFkB inh	Beta apoptosis	Calb FLC
OC[C@@H]1CN(Cc2ccc(-c3ccccc3)cc2)C[C@H](n2cnc3c(NCc4ccncc4)ncnc32)O1	79.6	·	·	·	·
CCCCn1c(N)c(N(CCOC)C(=O)c2cccc(-n3cnnn3)c2)c(=O)[nH]c1=O	-2.5	9.0	9.3	-3.1	-0.4
COc1ccc(-c2cc(-c3nc4ccccn4c3NCc3ccccc3)ccc2OC)cc1	96.8*	22.3	3.3	125.0*	·
NC(c1csc(Nc2ncccn2)n1)c1ccccc1Cl (configuration not stated)	-28.7	·	·	·	·
COc1cccc(C2CC(c3ccc(NS(C)(=O)=O)cc3)=NN2C(=O)c2ccccc2)c1OC (configuration not stated)	23.3	24.1	5.6	4.0	102.9*
C=CCNC(=S)Nc1sc2c(c1C(=O)OCC)CC(C)(CC)OC2 (configuration not stated)	-4.5	-27.6	-21.6	6.9	97.9*
Cc1cccc(N=C/C(C(=O)C(F)(F)F)=C(\O)c2ccco2)c1	-151.0	-141.3	-128.9	1.2	-8.6
Cc1cnccc1CNC(=O)CC1C(=O)NCCN1CC(C)(C)C (configuration not stated)	12.5	4.8	-28.5	-3.3	23.7
Cc1cc(N2CCCC2=O)cc(C)c1S(=O)(=O)NCCOc1ccc(C(C)(C)C)cc1	?	-43.0	5.9	109.4*	17.6
Cc1ccccc1NC(=S)Nc1cccc2cnccc12	3.2	7.0	34.0	128.8*	-4.3
CCc1ccc(/C=C2\SC(=S)N(CCCC(=O)Nc3cc(C)on3)C2=O)cc1	64.9	·	·	·	·
COC(=O)C1CCN(C(=O)CN(C)Cc2ccc(C(C)(C)C)cc2)CC1	3.8	-0.3	0.5	·	80.1*
CC1(C)CC1C(=O)Nc1ccc([N+](=O)[O-])cc1Br (configuration not stated)	9.0	11.4	3.4	0.7	8.5
CC1CCC(C(C)C)C(OC(=O)Cn2c(-c3ccccc3)[n+](C)c3ccccc32)C1 (configuration not stated)	86.1*!	-24.4	49.1	104.5*	17.0
CS(=O)(=O)c1ccc(NC(=O)CCN2C(=O)C3CC=CCC3C2=O)cc1 (configuration not stated)	-7.1	-15.9	1.6	-4.7	9.7
Cc1cccn2c(=O)c3cc(C(=O)N4CCN(Cc5ccccc5)CC4)sc3nc12	7.4	11.3	16.4	-9.0	·
O=C(N/N=C/c1cc(Cl)ccc1O)C(=O)Nc1ccccc1OC(F)(F)C(F)F	88.3*	·	·	89.4*	·
C/C(=N\NC(=O)c1nnn(-c2nonc2N)c1CN1CCc2ccccc21)c1ccccc1O	?	-30.5	9.4	92.2*	-26.7
CC1Oc2cc3oc4c(O)c(O)ccc4c(=O)c3c(O)c2C1(C)C (configuration not stated)	-37.6	-50.1	-35.1	-0.7	96.6*
O=C(CSc1ccccn1)Nc1nonc1[N+](=O)[O-]	95.1*	18.0	12.8	·	4.6
O=C(NC1(C(F)(F)F)NC(=O)N(c2ccc(F)cc2)C1=O)c1cccs1 (configuration not stated)	-14.4	6.9	-2.6	3.3	4.6
CC[C@@]1(C(=O)OC)N[C@H](CN(C)S(=O)(=O)c2ccc(-c3ccccc3)cc2)[C@@H]2C(=O)N(Cc3ccccc3)C(=O)[C@@H]21	7.2	1.4	7.0	·	·
Cc1ccc2c(C)c(C(=O)Nc3cccnc3)oc2c1C	-8.3	·	·	·	·
CC(NC(=O)Nc1nnc(C(F)(F)F)s1)(C(F)(F)F)C(F)(F)F	61.5	-90.2	10.7	119.9*	70.6
COc1ccc(OC)c(NC(=O)c2c3c(nc4ccccc24)CCC3)c1	3.5	5.4	5.3	2.9	65.8*
O=C(NC1CCCCCCC1)c1cc(COc2ccc3ncccc3c2)on1	87.9*	·	·	·	2.2
C[C@@H]1CN([C@@H](C)CO)C(=O)c2cc(Br)cnc2O[C@H]1CN(C)C(=O)NC1CCCC1	-14.2	·	·	·	·
O=C(Nc1cccc(S(=O)(=O)N2CCOCC2)c1)c1ccc(Cl)nc1	17.9	-22.5	14.2	-5.1	·
CNC(=O)c1cccc(NC(=O)CCCNC(=O)c2ccc(Cl)cc2)c1	21.3	-6.9	-0.1	-5.9	6.7

Bioassay records deposited in PubChem BioAssay by several laboratories.
